Data taken from PubChem BioAssay AID1209 (Sanford-Burnham Center for Chemical Genomics, 2008).
Among all 190,000 compounds or so, about 810 (0.43%) were called active. For the sample, actives were picked, then their nearest neighbours and some compounds at random. Values without a mark were called inactive. No stated cut-off is given here; in the data, active means inhibition above about 50%; inactive means the rest.

Target: Mannose-6-phosphate isomerase (Homo sapiens) (UniProt P34949)
Experiment: MPI enzyme activity inhibition – biochemical, fluorescence intensity, coupled assay, primary screen (AID 1209);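 further: plate controls were DMSO vehicle for no effect and wells lacking substrate for full effect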
Details: purified PMI enzyme, at 20 µM, stronger effect = higher value

Sequence of Mannose-6-phosphate isomerase (Homo sapiens) (P34949 whole entry, looked up): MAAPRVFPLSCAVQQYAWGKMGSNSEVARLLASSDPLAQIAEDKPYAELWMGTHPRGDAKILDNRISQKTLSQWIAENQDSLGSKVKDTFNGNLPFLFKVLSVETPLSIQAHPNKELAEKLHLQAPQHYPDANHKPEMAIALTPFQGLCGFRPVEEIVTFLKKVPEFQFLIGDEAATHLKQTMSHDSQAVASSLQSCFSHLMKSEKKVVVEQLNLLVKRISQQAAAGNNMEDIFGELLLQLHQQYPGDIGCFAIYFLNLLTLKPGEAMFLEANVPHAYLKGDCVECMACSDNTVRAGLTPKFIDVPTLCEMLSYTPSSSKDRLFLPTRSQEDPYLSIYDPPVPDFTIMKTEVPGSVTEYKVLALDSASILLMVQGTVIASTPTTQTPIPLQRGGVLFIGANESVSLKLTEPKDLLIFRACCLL

Structure (SMILES)	inhibition
Cc1noc(C)c1COC(=O)CNC(=O)c1ccc(Cl)cc1	-4.1%
O=C(COC(=O)/C=C/c1ccc(S(=O)(=O)N2CCOCC2)cc1)NCc1ccc(F)cc1	9.2%
CCc1ccc(Nc2cc(C)nc3nc(C)nn23)cc1	-5.4%
CN(C)/C=C(\C(=O)c1ccc(F)cc1F)c1nnnn1-c1ccccc1	-3.7%
Cc1cccc(NC(=S)NNC(=O)c2csc(C)c2)c1	-3.7%
CCN=c1scc(C)n1/N=C/c1ccc(O)c(O)c1O	82.5% (active)
CC12CCC3(CO)COC(c4ccccc4O1)C2C3 (centres undefined)	3.4%
Cc1ccc(NCc2ccccc2O)cc1	13.8%
Cc1snc(SCC(=O)c2ccc(Cl)cc2)c1C#N	56.7% (active)
CC(C)(C)C(=O)CSc1nc2c(c(-c3cccs3)c1C#N)CCC2	-25.9%
CCOc1ccccc1NC(=O)CCS(=O)(=O)c1cccc2nonc12	0.7%
O=S(=O)(NCCN1CCOCC1)c1ccc(Cl)s1	-5.3%
CCOc1ccc(Br)cc1S(=O)(=O)Nc1ccc(N2CCOCC2)cc1	12%
O=c1[nH]c2ccccc2c2ccccc12	3.2%
O=C(O)c1ccc2c(c1)C(=O)N(c1cccc(-c3nc4ccccc4s3)c1)C2=O	102% (active)
CCOc1ccc(CNc2ccc(N3CCCC3)cc2)cc1	85.9% (active)
CN1CCc2ccccc2C1C1CCNCC1 (centres undefined)	-2.5%
CCC[n+]1c(C)sc2c(OC)ccc(OC)c21	3.5%
O=C(NCc1ccco1)c1cnn2c1NC(c1ccc(Br)cc1)CC2C(F)(F)F (centres undefined)	27%
O=C1N2CCCc3cccc(c32)C12Nc1ccccc1S2 (centres undefined)	22.1%
O=S(=O)(c1ccc(NC(=S)NCc2ccco2)cc1)N1CCCC1	8.9%
O=C(/C(=N/N=C/c1ccc(O)c(O)c1)c1ccccc1)c1ccccc1	30.7%
Cc1cc([N+](=O)[O-])c(C)cc1-c1ccc(/C=N/NC(=O)c2cccnc2)o1	8.6%
COc1ccc(/C=N/NC(=O)c2ccc(N)cc2)cc1Cn1cc([N+](=O)[O-])cn1	2.9%
O=C(C1CCC(C(=O)N2CCc3ccccc32)CC1)N1CCc2ccccc21 (centres undefined)	3.2%
COC(=O)C1=C(C(=O)OC)SC2(S1)C(C(=O)OC)=C(C(=O)OC)SC1=C2c2cccc(C)c2NC1(C)C	24.5%
Cc1nnc(SCC(=O)N2CC(=O)Nc3ccccc32)n1C	-5.6%
S=c1[nH]c2cc(Cl)ccc2s1	-15.2%
CCOC(=O)c1c(NC(=O)CSc2nnnn2-c2ccc(OC)cc2)sc(C)c1C	60% (active)
